SMILES strings stand for the structures. Inconclusive results are not listed. Entries that show only a call come without a potency. Activity calls are given as the source filed them. Calls come from the whole dose curve; as a rule, active = well fitted curve in the direction sought with a large enough effect; inconclusive = small, poorly fitted or top-dose-only effect, or another doubt; inactive = no such curve, though single readings can be large; an effect the other way counts as inactive or inconclusive.

Experimental findings from PubChem BioAssay (NCATS) are described below.

The target in test [1] is Aldehyde dehydrogenase, mitochondrial (Homo sapiens) (UniProt P05091). The test can be described thus: qHTS for Inhibitors of the Aldehyde Dehydrogenase Family (ALDH2) Primary screen (AID 2061308). Note: nearly all actives have a fitted effect of over 55% in size. The note with it: ALDH2 enzyme inhibition qHTS, 1536-well; series mostly up to 56 µM. On the technique in general: qHTS replaces the single test concentration by a dilution series.

In test [2] the target is Retinaldehyde dehydrogenase 3 (Homo sapiens) (UniProt P47895). Description: qHTS for Inhibitors of the Aldehyde Dehydrogenase Family (ALDH1A3) Primary screen (AID 2061315). The settings on record: ALDH inhibition qHTS; series mostly up to 56 µM.

Turning to `COc1cc(Cn2ncc3c4sc(C)cc4n(C)c3c2=O)cc(OC)c1`, the Potency entry in test [1] and in test [2] was “inactive” each time.
In the case of `COc1ccccc1C1=Nn2c(COc3ccccc3)nnc2SC1`, the Potency result in test [1] and in test [2] was “inactive” each time.
For the molecule `COc1ccc(C2=Nn3c(nnc3-c3ccccc3OC)SC2)cc1OCC1CC1`, the Potency entry in test [1] and in test [2] was “inactive” in each case.
As to `C=CCc1cc(F)c(S(=O)(=O)N2CCN(S(=O)(=O)c3ccc4c(c3)OCCO4)CC2)cc1F`, the Potency entry in test [1] and in test [2] was “inactive” in each case.
As to `O=C1CCCC2=C1C(c1[nH]ncc1Cl)NC(=NCc1ccco1)N2` (configuration not stated), the Potency entry in test [1] and in test [2] was “inactive” in each case.
Take `CN1CCN(C(=O)[C@H](Cc2ccc(O[S+](=O)([O-])c3cccc4cnccc34)cc2)N[S+](=O)([O-])c2cccc3cnccc23)CC1`: the Potency result in test [1] and in test [2] was “inactive” in each case.
In the case of `NC(=O)C1CCN(c2nc(-c3cccc(C(F)(F)F)c3)cs2)CC1`, the Potency result in test [1] and in test [2] was “inactive” in each case.
For `Cc1ccc(-c2ccc(=O)n(CC(=O)NCCc3ncc[nH]3)n2)cc1`, the Potency entry in test [1] and in test [2] was “inactive” throughout.
Regarding `CCOc1ccc(CCNC(=O)c2cc3sccc3n2C)cc1OCC`, the Potency entry in test [1] and in test [2] was “inactive” each time.
As to `O=C(Nc1ccc(-n2cncn2)c(F)c1)Nc1nnc(-c2ccncc2)s1`, the Potency entry in test [1] and in test [2] was “inactive” each time.
`COc1cc(O)c(C(CC(=O)N2CCCC(C#N)C2)c2ccc3c(c2)OCO3)c(OC)c1` (configuration not stated): the Potency entry in test [1] and in test [2] was “inactive” throughout.
With `CNc1oc(-c2cccc(Cl)c2Cl)nc1C#N`, the Potency result in test [1] and in test [2] was “inactive” in each case.
Take `CCOC(=O)c1c(-c2ccc(OC)cc2)csc1NC(=O)C1CCCO1` (configuration not stated): the Potency result in test [1] and in test [2] was “inactive” each time.
In the case of `O=C(Nc1ccc(-c2nc3ccccc3[nH]2)cc1)c1ccc2sccc2c1`, the Potency entry in test [1] and in test [2] was “inactive” each time.
Turning to `Cc1ccc(-c2cc(C(=O)Nc3ccc(S(=O)(=O)Nc4ccc(C#N)cc4)cc3)c3ccccc3n2)cc1C`, the Potency result in test [1] and in test [2] was “inactive” in each case.
For `O=[N+]([O-])c1nccn1CO[C@@H](CO)[C@H](O)CO`, the Potency entry in test [1] and in test [2] was “inactive” throughout.
Consider `O=C(Nc1ccccn1)c1sc2ccc([N+](=O)[O-])cc2c1Cl`, for which the Potency entry in test [1] and in test [2] was “inactive” each time.
Turning to `CCOC(=O)c1ccoc1-c1ccc2ncnc(N(C)Cc3sccc3C)c2c1`, the Potency entry in test [1] and in test [2] was “inactive” in each case.
Consider `c1nc(NCc2ccc3c(c2)OCO3)c2cc(-c3ccoc3)ccc2n1`, for which the Potency result in test [1] and in test [2] was “inactive” each time.
`NC1(C(=O)NC(CCO)c2ccc(Cl)cc2)CCN(c2ncnc3[nH]ccc23)CC1` (configuration not stated): the Potency entry in test [1] and in test [2] was “inactive” each time.
As for `O=C(Nc1ccccc1)c1cccs1`, the Potency entry in test [1] and in test [2] was “inactive” in each case.
`Cc1cc(NC(=O)Nc2cccc(-c3ccncc3)n2)ccc1Br`: the Potency entry in test [1] and in test [2] was “inactive” each time.
As for `Cc1cc(N[S+](=O)([O-])c2ccc(NC(=O)Cc3ccc(F)c(C)c3)cc2)no1`, the Potency entry in test [1] and in test [2] was “inactive” each time.
Regarding `CCOc1ccccc1-c1nnc2n1N=C(c1cc(OC)ccc1OC)CS2`, the Potency entry in test [1] and in test [2] was “inactive” throughout.
With `CCCn1c(C)nc2c(NCCN3CCCC3)nc(C)nc21`, the Potency entry in test [1] and in test [2] was “inactive” each time.
Take `O=C1CCCC2=C1C(c1cccc(Cl)c1)N=C(Nc1nc3ccccc3o1)N2` (configuration not stated): the Potency result in test [1] and in test [2] was “inactive” in each case.
On to `O=C1NC(=O)/C(=C/c2ccco2)N1`, for which the Potency result in test [1] and in test [2] was “inactive” each time.
Turning to `COc1ccccc1N1C(=O)c2ccccc2C1=O`, the Potency result in test [1] and in test [2] was “inactive” in each case.
For the molecule `O=C1CCc2cc(S(=O)(=O)Nc3cccc(Cl)c3)ccc2N1`, the Potency result in test [1] and in test [2] was “inactive” throughout.
Take `c1nc(NCCCN2CCOCC2)c2cc(-c3ccc4c(c3)OCO4)ccc2n1`: the Potency result in test [1] and in test [2] was “inactive” throughout.
In the case of `C=CCNc1oc(-c2cccnc2)nc1C#N`, the Potency result in test [1] and in test [2] was “inactive” throughout.
For `Clc1cccc(-c2ccc3ncnc(NCc4ccc5c(c4)OCO5)c3c2)c1`, the Potency entry in test [1] and in test [2] was “inactive” in each case.
`Cc1ccc(C(=O)Oc2ccc(-c3nc4ccccc4[nH]3)cc2)cc1Br`: the Potency entry in test [1] and in test [2] was “inactive” throughout.
As for `CCN(CC)CCCCn1c(-c2ccccc2)nc2c(Nc3ccccc3)nc(C)nc21`, the Potency entry in test [1] and in test [2] was “inactive” each time.
As to `Cc1cc2c(s1)c1cnn(Cc3ccccc3F)c(=O)c1n2C(C)C`, the Potency result in test [1] and in test [2] was “inactive” throughout.
On to `COc1cc(OC)cc(-c2nnc3n2N=C(c2cc(OC)ccc2OC)CS3)c1`, for which the Potency entry in test [1] and in test [2] was “inactive” throughout.
As to `COc1ccc(C2Nc3ccccc3C(=O)N2Cc2cccnc2)cc1COc1c(C)cc(NC(C)=O)cc1C` (configuration not stated), the Potency entry in test [1] and in test [2] was “inactive” each time.
Regarding `O=C1CCCC2=C1C(c1[nH]ncc1Cl)NC(=NCc1ccncc1)N2` (configuration not stated), the Potency entry in test [1] and in test [2] was “inactive” throughout.
Take `O=C1CCCC2=C1C(c1[nH]ncc1Cl)N=C(Nc1nc3c(Br)cccc3o1)N2` (configuration not stated): the Potency entry in test [1] and in test [2] was “inactive” throughout.
Consider `Cc1cccc(-c2ccc3ncnc(NCc4cccc(F)c4)c3c2)c1`, for which the Potency entry in test [1] and in test [2] was “inactive” each time.
As to `FC(F)(F)c1cccc(-c2ccc(CNc3nc(-c4ccccc4C(F)(F)F)nc4ccccc34)cc2)c1`, the Potency result in test [1] and in test [2] was “inactive” throughout.
For the molecule `O=C(Cc1ccc(Cl)c(Cl)c1)Nc1ccc(S(=O)(=O)Nc2ccccc2)cc1`, the Potency result in test [1] and in test [2] was “inactive” throughout.
As for `Cc1ccc(NS(=O)(=O)c2cc3c(cc2NC(C)C)NC(=O)CC3)cc1C`, the Potency result in test [1] and in test [2] was “inactive” in each case.
Regarding `CC(=O)Nc1sc2c(c1-c1nc(-c3ccccc3)cs1)CCN(C(C)C)C2`, the Potency result in test [1] and in test [2] was “inactive” each time.
In the case of `C/C1=C\CC(C)(C)/C=C/C/C(C(=O)O)=C/CC1`, the Potency result in test [1] and in test [2] was “inactive” throughout.
Consider `COc1cc(O)c(C(CC(=O)N2CCCC(C)C2)c2ccc(C)cc2)c(OC)c1` (configuration not stated), for which the Potency entry in test [1] and in test [2] was “inactive” throughout.
Regarding `FC(F)(F)c1cc(-c2nc3ccccc3s2)cc(C(F)(F)F)c1`, the Potency entry in test [1] and in test [2] was “inactive” in each case.
As to `O=C(CSc1nnc(-c2cccc([S+](=O)([O-])N3CCCC3)c2)n1-c1ccccc1)Nc1cccc(C(F)(F)F)c1`, the Potency entry in test [1] and in test [2] was “inactive” in each case.
For the molecule `O=C(Nc1cccc(C(F)(F)F)c1)Nc1nnc(-c2ccncc2)s1`, the Potency result in test [1] and in test [2] was “inactive” throughout.
Regarding `Fc1cc(Cl)cc(-c2ccc(CNc3nc(-c4ccccc4C(F)(F)F)nc4ccccc34)cc2)c1`, the Potency entry in test [1] and in test [2] was “inactive” each time.
`Cn1c2cc(Br)sc2c2cnn(Cc3ccccc3F)c(=O)c21`: the Potency entry in test [1] and in test [2] was “inactive” each time.
With `CCNc1cccc(S(=O)(=O)N2CCCN(S(=O)(=O)c3ccc4c(c3)OCCO4)CC2)c1`, the Potency entry in test [1] and in test [2] was “inactive” throughout.
Turning to `O=c1c2ccccc2nc2sc(Nc3ccc4c(c3)CCC4)nn12`, the Potency result in test [1] and in test [2] was “inactive” in each case.
Turning to `COc1ccc(-c2nnc3n2N=C(c2cc(OC)ccc2OC)CS3)cc1`, the Potency entry in test [1] and in test [2] was “inactive” throughout.
Consider `O=C1CCCC2=C1C(c1[nH]ncc1Cl)N=C(Nc1nc3cc(Cl)ccc3o1)N2` (configuration not stated), for which the Potency entry in test [1] and in test [2] was “inactive” in each case.
As to `COc1cccc(CNc2ccc(S(=O)(=O)Nc3ncc(C)s3)cc2)c1O`, the Potency entry in test [1] and in test [2] was “inactive” throughout.
Take `CC(=O)c1ccccc1-c1csc2ncnc(Sc3nnnn3C)c12`: the Potency entry in test [1] and in test [2] was “inactive” in each case.
For the molecule `O=C(O)c1cc(F)c(S(=O)(=O)N2CCN(S(=O)(=O)c3ccc4c(c3)OCCO4)CC2)cc1F`, the Potency entry in test [1] and in test [2] was “inactive” in each case.
On to `CC(Nc1nc(-c2ccccc2C(F)(F)F)nc2ccccc12)c1ccc(-c2cccc(C(F)(F)F)c2)cc1` (configuration not stated), for which the Potency entry in test [1] and in test [2] was “inactive” each time.
For the molecule `COc1ccc(C2Nc3ccccc3C(=O)N2Cc2ccco2)cc1COc1ccccc1C` (configuration not stated), the Potency entry in test [1] and in test [2] was “inactive” each time.
On to `Cc1c(P(=S)(c2ccccc2)c2ccccc2)c2ccccc2n1CCCc1ccccc1`, for which the Potency result in test [1] and in test [2] was “inactive” in each case.
For the molecule `O=C(Nc1ccc(Br)c(Br)c1)Nc1cccc(-c2ccncc2)n1`, the Potency result in test [1] and in test [2] was “inactive” each time.
In the case of `Fc1cc(Nc2nc(-c3ccncc3)nc3ccccc23)ccc1C(F)(F)F`, the Potency result in test [1] and in test [2] was “inactive” each time.
For `O=C(Nc1ccc2c(c1)OCCO2)Nc1nnc(-c2ccncc2)s1`, the Potency entry in test [1] and in test [2] was “inactive” throughout.
Regarding `CC1(C)C[C@@H]2C[C@@](C)(CN2S(=O)(=O)c2ccc(C(=O)Nc3ccc(Cl)c(S(=O)(=O)N4CCOCC4)c3)cc2)C1`, the Potency result in test [1] and in test [2] was “inactive” throughout.
For `COC(=O)c1ccccc1C(=O)Nc1nc(-c2ccccc2)cs1`, the Potency result in test [1] and in test [2] was “inactive” each time.
For `Cc1ccc(CNc2ncc(N3CCCCC3)cn2)cc1`, the Potency entry in test [1] and in test [2] was “inactive” each time.
On to `O=c1[nH]c2ccc(S(=O)(=O)N3CCN(S(=O)(=O)c4c(F)cccc4F)CC3)cc2[nH]c1=O`, for which the Potency entry in test [1] and in test [2] was “inactive” each time.
As for `COc1cccc(Cn2ncc3c4sc(SC)cc4n(C)c3c2=O)c1`, the Potency entry in test [1] and in test [2] was “inactive” throughout.
For `CCOC(=O)c1ccc(-n2cnc3cc(C(=O)N4CCCCC4)ccc32)cc1`, the Potency entry in test [1] and in test [2] was “inactive” in each case.
Regarding `CCOC(=O)C1CCN(C(=O)C(C)(C)NC(=O)Nc2ccc(C#N)cc2)CC1`, the Potency entry in test [1] and in test [2] was “inactive” throughout.
As to `O=S(=O)(NC1CCC(NS(=O)(=O)c2c(F)cccc2F)CC1)c1ccc2c(c1)OCCO2` (configuration not stated), the Potency result in test [1] and in test [2] was “inactive” throughout.
As to `Cc1cc(C)nc(NC(=S)N2CCN(c3ccc(C(F)(F)F)cc3Cl)CC2)c1`, the Potency entry in test [1] and in test [2] was “inactive” each time.
On to `CC1CCC2C(C)(C)C(O)CCC2(C)C12Cc1c(O)cc3c(c1O2)CN(C(CCCN=C(N)N)C(=O)O)C3=O` (configuration not stated), for which the Potency entry in test [1] and in test [2] was “inactive” in each case.
As to `Cc1nnc(-c2cnn(C)c2N)o1`, the Potency entry in test [1] and in test [2] was “inactive” throughout.
As to `Cc1ccccc1S(=O)(=O)N1CCN(S(=O)(=O)c2ccc3c(c2)OCCO3)CC1`, the Potency entry in test [1] and in test [2] was “inactive” each time.
Turning to `CC(C)(C)c1ccc(NC(=O)c2cccs2)cn1`, the Potency result in test [1] and in test [2] was “inactive” each time.
Take `Cc1ccc(OCCn2c(CCNC(=O)Cc3cccc(F)c3)nc3ccccc32)cc1`: the Potency entry in test [1] and in test [2] was “inactive” each time.
Turning to `Cc1cn([C@H]2C[C@H](N[S+](=O)([O-])Cc3cccc([N+](=O)[O-])c3)[C@@H](CO)O2)c(=O)[nH]c1=O`, the Potency result in test [1] and in test [2] was “inactive” each time.
For `CSc1ccccc1-c1ncc(C)c(NCc2ccc(-c3cccnc3)cc2)n1`, the Potency result in test [1] and in test [2] was “inactive” each time.
Consider `CCC(CC)C(=O)OC12C(OC(=O)C(C)C)C(C)C3(O)C(C=C(CO)CC4(O)C(=O)C(C)=CC43)C1C2(C)C` (configuration not stated), for which the Potency result in test [1] and in test [2] was “inactive” each time.
